# Data published in paper PMC7862700, “An all-to-all approach to the identification of sequence-specific readers for epigenetic DNA modifications on cytosine”.
# How the values were obtained:
# Experiment in all cases: DAPPL (digital affinity profiling via proximity ligation, sequencing); 10 mM Tris-HCl pH 7.5, 50 mM NaCl, 1 mM DTT, 4% glycerol, room temperature, 30 min; GST-TFs on glutathione beads, 16-mer random dsDNA library, 0.1% formaldehyde crosslink after washing; high values mean tight binding
# [1] = molecular target: T1, FEV (Homo sapiens, UniProt Q99581 1-238); details: protein: recombinant; tags: N-terminal GST; dsDNA, one strand shown
# T1 sequence: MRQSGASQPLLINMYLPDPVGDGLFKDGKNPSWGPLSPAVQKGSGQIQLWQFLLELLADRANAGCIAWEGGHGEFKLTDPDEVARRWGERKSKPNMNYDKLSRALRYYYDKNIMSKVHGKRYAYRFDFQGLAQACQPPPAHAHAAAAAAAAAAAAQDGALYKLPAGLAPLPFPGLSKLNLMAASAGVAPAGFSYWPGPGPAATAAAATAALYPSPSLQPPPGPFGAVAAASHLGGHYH
# Outline: (§1)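 A tag-only sample was pooled with DNA-barcoded human transcription factors that had been expressed in yeast as GST fusions and captured on glutathione beads. The pools were incubated for 30 min at room temperature with 200 nmole of a random double-stranded 16-mer DNA library in Tris/NaCl/DTT/glycerol buffer, then washed, crosslinked with 0.1% formaldehyde, proximity-ligated (BsaI/T4 ligase, 1 h, 37 °C), PCR-amplified and sequenced on an Illumina NextSeq500. Binding signal is each hexamer's read frequency for a factor divided by its frequency for the tag-only sample.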
# [2] = molecular target: ETV5 (Homo sapiens, UniProt P41161 1-510); details: protein: recombinant; tags: N-terminal GST; dsDNA, one strand shown
# Sequence of ETV5 (P41161 whole entry): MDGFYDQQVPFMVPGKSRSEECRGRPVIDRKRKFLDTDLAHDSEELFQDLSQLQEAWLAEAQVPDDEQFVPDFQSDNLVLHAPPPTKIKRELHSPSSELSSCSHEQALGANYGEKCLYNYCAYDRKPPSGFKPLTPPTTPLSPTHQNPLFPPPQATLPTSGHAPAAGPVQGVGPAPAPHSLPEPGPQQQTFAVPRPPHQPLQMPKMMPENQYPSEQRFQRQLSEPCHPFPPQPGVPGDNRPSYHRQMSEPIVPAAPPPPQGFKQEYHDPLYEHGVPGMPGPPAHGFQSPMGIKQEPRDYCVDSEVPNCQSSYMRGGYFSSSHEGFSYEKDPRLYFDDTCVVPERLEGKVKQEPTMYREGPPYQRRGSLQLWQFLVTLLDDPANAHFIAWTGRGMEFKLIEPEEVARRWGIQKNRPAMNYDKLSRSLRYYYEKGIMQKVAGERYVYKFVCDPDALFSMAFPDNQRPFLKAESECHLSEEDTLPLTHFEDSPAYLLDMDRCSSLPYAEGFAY
# Outline: as §1
# [3] = molecular target: HSF1 (Homo sapiens, UniProt Q00613 1-529); details: protein: recombinant; tags: N-terminal GST; chain copies: 3; dsDNA, one strand shown
# Sequence of HSF1 (Q00613 whole entry): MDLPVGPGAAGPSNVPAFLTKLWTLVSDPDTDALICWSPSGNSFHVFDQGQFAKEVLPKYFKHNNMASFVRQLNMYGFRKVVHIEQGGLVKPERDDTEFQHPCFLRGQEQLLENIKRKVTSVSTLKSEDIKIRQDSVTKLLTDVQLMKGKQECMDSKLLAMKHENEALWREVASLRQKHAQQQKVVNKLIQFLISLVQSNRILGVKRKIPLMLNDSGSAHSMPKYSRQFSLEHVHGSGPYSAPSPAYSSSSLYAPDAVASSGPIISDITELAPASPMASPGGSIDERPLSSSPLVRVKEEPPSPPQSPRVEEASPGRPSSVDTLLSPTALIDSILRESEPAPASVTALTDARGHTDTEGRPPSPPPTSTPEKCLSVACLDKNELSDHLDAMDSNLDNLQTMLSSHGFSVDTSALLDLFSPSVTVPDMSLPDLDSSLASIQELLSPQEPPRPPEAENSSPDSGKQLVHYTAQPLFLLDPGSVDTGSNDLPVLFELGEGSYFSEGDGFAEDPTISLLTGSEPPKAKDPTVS
# Outline: as §1
# [4] = molecular target: T2, SPIC (Homo sapiens, UniProt Q8N5J4 1-248); details: protein: recombinant; tags: N-terminal GST; dsDNA, one strand shown
# T2 sequence: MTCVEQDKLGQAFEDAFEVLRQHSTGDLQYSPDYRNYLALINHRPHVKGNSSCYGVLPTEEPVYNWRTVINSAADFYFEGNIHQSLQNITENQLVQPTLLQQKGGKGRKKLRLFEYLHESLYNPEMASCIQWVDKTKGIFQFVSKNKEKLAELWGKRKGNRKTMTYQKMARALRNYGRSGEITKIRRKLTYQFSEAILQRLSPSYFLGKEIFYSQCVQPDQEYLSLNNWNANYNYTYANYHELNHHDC
# Outline: as §1
# [5] = molecular target: ELF4 (Homo sapiens, UniProt Q99607 1-663); details: protein: recombinant; tags: N-terminal GST; dsDNA, one strand shown
# Sequence of ELF4 (Q99607 whole entry): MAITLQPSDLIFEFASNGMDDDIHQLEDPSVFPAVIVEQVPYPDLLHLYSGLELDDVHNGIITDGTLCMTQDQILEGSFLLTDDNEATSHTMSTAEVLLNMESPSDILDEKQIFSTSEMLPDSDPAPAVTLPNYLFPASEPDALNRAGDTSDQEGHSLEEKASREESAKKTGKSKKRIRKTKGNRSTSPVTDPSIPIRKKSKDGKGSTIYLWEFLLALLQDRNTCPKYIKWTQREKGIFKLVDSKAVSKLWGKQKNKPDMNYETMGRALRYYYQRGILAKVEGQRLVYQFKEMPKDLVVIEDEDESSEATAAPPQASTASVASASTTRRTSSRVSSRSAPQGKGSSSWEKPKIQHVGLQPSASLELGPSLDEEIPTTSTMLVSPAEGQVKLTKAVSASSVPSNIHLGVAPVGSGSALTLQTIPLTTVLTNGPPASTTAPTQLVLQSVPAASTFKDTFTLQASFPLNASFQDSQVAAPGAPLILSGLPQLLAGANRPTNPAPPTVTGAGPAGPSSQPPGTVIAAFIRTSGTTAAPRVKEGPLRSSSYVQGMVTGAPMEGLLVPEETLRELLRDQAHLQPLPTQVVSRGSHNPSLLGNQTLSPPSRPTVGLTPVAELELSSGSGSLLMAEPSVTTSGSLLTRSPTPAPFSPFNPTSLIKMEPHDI
# Outline: as §1
# [6] = molecular target: T3, ELK4 (Homo sapiens, UniProt P28324-2 1-405); details: protein: recombinant; tags: N-terminal GST; dsDNA, one strand shown
# T3 sequence: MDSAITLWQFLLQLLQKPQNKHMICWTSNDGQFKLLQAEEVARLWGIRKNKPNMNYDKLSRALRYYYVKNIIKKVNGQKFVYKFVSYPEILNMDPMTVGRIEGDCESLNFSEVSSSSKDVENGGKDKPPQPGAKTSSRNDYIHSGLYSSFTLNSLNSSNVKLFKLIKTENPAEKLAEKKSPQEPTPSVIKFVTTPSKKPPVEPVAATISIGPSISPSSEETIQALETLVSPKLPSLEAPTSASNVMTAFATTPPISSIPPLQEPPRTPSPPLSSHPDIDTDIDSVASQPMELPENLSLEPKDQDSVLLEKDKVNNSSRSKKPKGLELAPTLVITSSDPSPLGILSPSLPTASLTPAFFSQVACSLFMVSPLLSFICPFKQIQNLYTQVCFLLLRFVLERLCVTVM
# Outline: as §1
# [7] = molecular target: T4, ETV2 (Homo sapiens, UniProt O00321 1-342); details: protein: recombinant; tags: N-terminal GST; dsDNA, one strand shown
# T4 sequence: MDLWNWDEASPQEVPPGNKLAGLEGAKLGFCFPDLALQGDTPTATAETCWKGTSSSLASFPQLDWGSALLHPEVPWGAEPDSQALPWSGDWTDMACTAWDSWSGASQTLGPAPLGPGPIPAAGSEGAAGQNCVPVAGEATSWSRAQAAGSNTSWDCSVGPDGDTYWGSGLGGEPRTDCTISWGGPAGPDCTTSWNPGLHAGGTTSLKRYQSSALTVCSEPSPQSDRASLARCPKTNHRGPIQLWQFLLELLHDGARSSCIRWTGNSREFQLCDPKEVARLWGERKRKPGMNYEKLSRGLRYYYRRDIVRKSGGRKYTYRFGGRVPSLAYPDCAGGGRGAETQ
# Outline: as §1
# [8] = molecular target: T5, ELF3 (Homo sapiens, UniProt P78545 1-371); details: protein: recombinant; tags: N-terminal GST; dsDNA, one strand shown
# T5 sequence: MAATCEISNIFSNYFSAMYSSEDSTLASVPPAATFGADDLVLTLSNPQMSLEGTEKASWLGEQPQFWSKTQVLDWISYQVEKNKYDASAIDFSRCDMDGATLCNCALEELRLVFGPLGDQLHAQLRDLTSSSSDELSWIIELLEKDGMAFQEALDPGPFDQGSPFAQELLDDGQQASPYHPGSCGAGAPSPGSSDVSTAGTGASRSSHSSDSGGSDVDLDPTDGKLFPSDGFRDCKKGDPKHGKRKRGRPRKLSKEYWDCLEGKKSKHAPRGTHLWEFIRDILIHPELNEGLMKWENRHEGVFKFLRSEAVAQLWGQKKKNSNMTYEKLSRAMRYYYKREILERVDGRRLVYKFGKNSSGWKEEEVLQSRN
# Outline: as §1
# [9] = molecular target: CRX (Homo sapiens, UniProt O43186 1-299); details: protein: recombinant; tags: N-terminal GST; dsDNA, one strand shown
# Sequence of CRX (O43186 whole entry): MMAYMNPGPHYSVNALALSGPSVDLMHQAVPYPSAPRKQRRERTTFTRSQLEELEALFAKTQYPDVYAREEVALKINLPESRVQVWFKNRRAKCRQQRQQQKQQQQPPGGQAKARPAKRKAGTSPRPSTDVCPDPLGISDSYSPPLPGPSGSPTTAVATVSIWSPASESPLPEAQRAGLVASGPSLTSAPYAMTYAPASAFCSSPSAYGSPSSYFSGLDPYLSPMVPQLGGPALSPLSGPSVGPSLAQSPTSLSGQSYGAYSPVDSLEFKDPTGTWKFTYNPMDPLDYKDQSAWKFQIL
# Outline: as §1
sequence,measurement,setting,value
TTTCAA,binding signal,[1],"1.34 fold enrichment (6-mer frequency, TF over GST control)"
same,binding signal,[2],"1.29 fold enrichment (6-mer frequency, TF over GST control)"
same,binding signal,[3],"1.23 fold enrichment (6-mer frequency, TF over GST control)"
same,binding signal,[4],"1.33 fold enrichment (6-mer frequency, TF over GST control)"
same,binding signal,[5],"1.34 fold enrichment (6-mer frequency, TF over GST control)"
same,binding signal,[6],"1.29 fold enrichment (6-mer frequency, TF over GST control)"
same,binding signal,[7],"1.32 fold enrichment (6-mer frequency, TF over GST control)"
same,binding signal,[8],"1.33 fold enrichment (6-mer frequency, TF over GST control)"
same,binding signal,[9],"1.34 fold enrichment (6-mer frequency, TF over GST control)"
